Assay results from PubChem BioAssay (EPA / NIEHS).
Calls of active or inactive are those of the source. The calls were made as follows: active = hit-call score of the fitted dose curve at least 0.9, where 1 is the maximum; inactive = score below 0.9.

Key:
[1] = ATG_CRE_CIS: Attagene CIS-FACTORIAL HepG2 Assay for human cAMP Responsive Element (CRE) binding protein 3 (AID 2282926); settings: HepG2 CRE cis-reporter, Attagene multiplexed mRNA; actives raise or lower the signal
In short: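 Induced reporter mRNA from a CRE cis element, measured in HepG2 among many multiplexed units at 24 h. Detection used RT-PCR plus capillary electrophoresis of fluorescent fragments; DMSO served as negative control.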

[2] = molecular target: CCAAT/enhancer-binding protein beta (Homo sapiens) (UniProt P17676); experiment: ATG_C_EBP_CIS: Attagene CIS-FACTORIAL HepG2 Assay for human CCAAT/Enhancer Binding Protein (C/EBP) beta (AID 2282927); settings: HepG2 Attagene cis-factorial transcription factor reporter; actives raise or lower the signal
Chain of CCAAT/enhancer-binding protein beta (Homo sapiens) (P17676 whole entry, looked up, the tested form may be a part): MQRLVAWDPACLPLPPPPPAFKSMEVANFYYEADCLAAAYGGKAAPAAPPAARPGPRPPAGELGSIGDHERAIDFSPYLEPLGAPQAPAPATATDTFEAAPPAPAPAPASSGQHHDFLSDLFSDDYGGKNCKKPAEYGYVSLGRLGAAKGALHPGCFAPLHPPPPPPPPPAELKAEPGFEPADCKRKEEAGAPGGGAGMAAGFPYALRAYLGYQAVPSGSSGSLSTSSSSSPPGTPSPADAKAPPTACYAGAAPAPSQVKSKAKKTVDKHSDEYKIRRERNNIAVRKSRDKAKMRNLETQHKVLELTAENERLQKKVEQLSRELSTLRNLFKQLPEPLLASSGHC
In short: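 Chemical-treated HepG2 cells (24 h) bearing cis-regulated reporter constructs were processed for total RNA, then reverse transcription, PCR amplification, fluorescent primer extension and fragment analysis; gain- and loss-of-signal were fitted against DMSO.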

[3] = ATG_DR4_LXR_CIS: Attagene CIS-FACTORIAL HepG2 Assay for human Liver X Receptor (LXR), DR4 submotif (AID 2282929); settings: HepG2 Attagene DR4 cis-reporter, mRNA transcription; actives raise or lower the signal
In short: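 HepG2 cells transiently transfected with cis-promoter-driven multiplexed reporter units (DR4 element) were dosed for 24 h. Reporter mRNA was quantified by RT-PCR, fluorescent primer extension, HpaI digestion and capillary electrophoresis; bidirectional fitting versus DMSO baseline.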

[4] = molecular target: Aryl hydrocarbon receptor (Homo sapiens) (UniProt P35869); experiment: ATG_Ahr_CIS: Attagene CIS-FACTORIAL HepG2 Assay for human Aryl Hydrocarbon Receptor (Ahr) (AID 2282930); settings: HepG2 AhR cis-factorial reporter transcription; actives raise or lower the signal
Chain of Aryl hydrocarbon receptor (Homo sapiens) (P35869 whole entry, looked up): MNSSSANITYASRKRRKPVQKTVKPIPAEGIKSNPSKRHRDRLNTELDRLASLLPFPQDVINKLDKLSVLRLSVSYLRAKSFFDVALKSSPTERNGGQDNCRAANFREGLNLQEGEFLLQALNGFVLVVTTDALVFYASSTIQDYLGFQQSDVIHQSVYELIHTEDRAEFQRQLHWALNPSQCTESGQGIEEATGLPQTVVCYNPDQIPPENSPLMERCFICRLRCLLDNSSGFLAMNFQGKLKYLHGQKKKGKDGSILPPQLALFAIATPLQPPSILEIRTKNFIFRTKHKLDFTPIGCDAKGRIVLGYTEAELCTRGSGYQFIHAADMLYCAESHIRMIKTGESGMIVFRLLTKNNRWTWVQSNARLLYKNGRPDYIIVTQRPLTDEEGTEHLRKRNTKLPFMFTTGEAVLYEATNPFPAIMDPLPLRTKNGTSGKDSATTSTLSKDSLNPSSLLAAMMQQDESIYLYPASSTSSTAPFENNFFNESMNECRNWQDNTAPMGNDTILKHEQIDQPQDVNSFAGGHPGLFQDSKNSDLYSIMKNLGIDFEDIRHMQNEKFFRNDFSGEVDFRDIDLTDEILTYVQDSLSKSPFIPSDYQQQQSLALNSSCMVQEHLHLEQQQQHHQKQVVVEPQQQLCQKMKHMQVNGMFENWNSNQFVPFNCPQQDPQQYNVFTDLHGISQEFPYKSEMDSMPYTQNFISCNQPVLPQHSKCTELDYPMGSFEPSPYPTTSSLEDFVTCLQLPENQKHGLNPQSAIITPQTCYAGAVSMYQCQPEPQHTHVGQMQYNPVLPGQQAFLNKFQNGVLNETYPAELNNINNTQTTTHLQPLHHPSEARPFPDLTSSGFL
In short: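 Following 24 h of chemical dosing, transfected HepG2 liver cells with cis-driven reporter units were lysed for RNA; reporter mRNA was quantified via RT-PCR and capillary electrophoresis, and responses fitted bidirectionally from DMSO.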

[5] = ATG_AP_1_CIS: Attagene CIS-FACTORIAL HepG2 Assay for human Activator Protein 1 (AP-1) (AID 2282931); settings: HepG2 Attagene cis-factorial AP-1 reporter mRNA; actives raise or lower the signal
In short: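 HepG2 cells transiently transfected with cis-element-driven multiplex reporter units; 24 h compound exposure. Reporter mRNA quantified by RT-PCR, FAM-labelled fragments resolved by capillary electrophoresis; bidirectional fit versus DMSO baseline.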

[6] = ATG_AP_2_CIS: Attagene CIS-FACTORIAL HepG2 Assay for human Activator Protein 2 (AP-2) (AID 2282932); settings: HepG2 AP-2 cis-reporter, Attagene transcription factor profiling; actives raise or lower the signal
In short: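 Assay in transfected HepG2 with promoter-regulated reporters, 24 h incubation after dosing. Signal is reporter mRNA fluorescence (RT-PCR, capillary electrophoresis), analysed for both increases and decreases relative to DMSO controls.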

[7] = ATG_BRE_CIS: Attagene CIS-FACTORIAL HepG2 Assay for human Bone Morphogenetic Protein (BMP) Response Element (BRE) (AID 2282933); settings: HepG2 BMP response element reporter, Attagene transcription factor profiling; actives raise or lower the signal
In short: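 HepG2 cells transiently transfected with CIS reporter units (endogenous TF activity, BMP response element), dosed 24 h. Reporter mRNA quantified by RT-PCR, fluorescent labelling and capillary electrophoresis; bidirectional fit vs DMSO baseline.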

[8] = molecular target: Retinoic acid receptor alpha (Homo sapiens) (UniProt P10276); experiment: ATG_DR5_RAR_CIS: Attagene CIS-FACTORIAL HepG2 Assay for human Retinoic Acid Receptor Alpha (RARE), DR5 submotif (AID 2282934); settings: HepG2 Attagene cis-factorial RARE DR5 reporter, mRNA; actives raise or lower the signal;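 as to AC50: reporter responds to endogenous RAR alpha beta and gamma in HepG2 not RARA alone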
Chain of Retinoic acid receptor alpha (Homo sapiens) (P10276 whole entry, looked up): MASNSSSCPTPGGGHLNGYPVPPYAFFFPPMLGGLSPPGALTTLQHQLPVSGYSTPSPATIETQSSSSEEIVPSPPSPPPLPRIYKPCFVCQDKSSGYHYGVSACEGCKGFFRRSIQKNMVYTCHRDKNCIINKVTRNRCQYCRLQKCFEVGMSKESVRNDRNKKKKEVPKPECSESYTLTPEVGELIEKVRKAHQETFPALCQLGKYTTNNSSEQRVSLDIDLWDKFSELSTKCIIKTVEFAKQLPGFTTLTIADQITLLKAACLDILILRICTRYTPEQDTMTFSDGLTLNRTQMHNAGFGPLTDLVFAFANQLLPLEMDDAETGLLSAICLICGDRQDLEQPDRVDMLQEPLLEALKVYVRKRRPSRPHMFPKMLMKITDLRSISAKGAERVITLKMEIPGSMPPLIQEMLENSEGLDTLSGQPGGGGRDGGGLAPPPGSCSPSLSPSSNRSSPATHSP
In short: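 Transfected HepG2 reporter cells are exposed to chemicals for 24 h. Then RNA is extracted and the DR5 element reporter transcript is measured by RT-PCR and capillary electrophoresis, with bidirectional curve fitting relative to DMSO.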

[9] = ATG_E_Box_CIS: Attagene CIS-FACTORIAL HepG2 Assay for human Enhancer Box (E-box) (AID 2282936); settings: HepG2 E-box cis-reporter transcription, actives raise or lower the signal
In short: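 Measured 24 h post-dosing in HepG2 cells transfected with multiple cis-regulated reporter units, signal being reporter mRNA induction detected by fluorescent RT-PCR with capillary electrophoresis; gain or loss fitted against DMSO.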

[10] = ATG_EGR_CIS: Attagene CIS-FACTORIAL HepG2 Assay for human Early Growth Response 1 (EGR1) (AID 2282938); settings: HepG2 Attagene CIS-FACTORIAL EGR reporter mRNA; actives raise or lower the signal
In short: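 HepG2 cells transiently transfected with cis-promoter-driven multiplexed reporter transcription units; reporter mRNA measured 24 h after compound dosing by RT-PCR, 6-FAM primer extension, HpaI digestion and capillary electrophoresis. Bidirectional fit versus DMSO baseline.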

[11] = ATG_M_19_CIS: Attagene CIS-FACTORIAL HepG2 Assay for M19 Transcription Factor (Internal Marker) (AID 2282939); settings: HepG2 Attagene CIS-FACTORIAL M19 internal marker reporter; actives raise or lower the signal
In short: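 HepG2 cells transiently transfected with cis-regulated multiplexed reporter units, dosed 24 h. Reporter mRNA quantified by RT-PCR and capillary electrophoresis; internal background marker fitted bidirectionally versus DMSO.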

[12] = ATG_Ets_CIS: Attagene CIS-FACTORIAL HepG2 Assay for human Erythroblast Transformation Specific (ETS) (AID 2282941); settings: HepG2 ETS cis-reporter transcription, actives raise or lower the signal
In short: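 Cis-regulated reporter mRNA induction in HepG2 (transient transfection), 24 h exposure, RT-PCR plus capillary electrophoresis detection; DMSO serves as negative control and baseline.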

[13] = molecular target: Hepatocyte nuclear factor 3-beta (Homo sapiens) (UniProt Q9Y261); experiment: ATG_FoxA2_CIS: Attagene CIS-FACTORIAL HepG2 Assay for human Forkhead box A2 (FOXA2) (AID 2282942); settings: HepG2 cis-reporter transcription factor activity, 24 h; actives raise or lower the signal
Chain of Hepatocyte nuclear factor 3-beta (Homo sapiens) (Q9Y261 whole entry, looked up): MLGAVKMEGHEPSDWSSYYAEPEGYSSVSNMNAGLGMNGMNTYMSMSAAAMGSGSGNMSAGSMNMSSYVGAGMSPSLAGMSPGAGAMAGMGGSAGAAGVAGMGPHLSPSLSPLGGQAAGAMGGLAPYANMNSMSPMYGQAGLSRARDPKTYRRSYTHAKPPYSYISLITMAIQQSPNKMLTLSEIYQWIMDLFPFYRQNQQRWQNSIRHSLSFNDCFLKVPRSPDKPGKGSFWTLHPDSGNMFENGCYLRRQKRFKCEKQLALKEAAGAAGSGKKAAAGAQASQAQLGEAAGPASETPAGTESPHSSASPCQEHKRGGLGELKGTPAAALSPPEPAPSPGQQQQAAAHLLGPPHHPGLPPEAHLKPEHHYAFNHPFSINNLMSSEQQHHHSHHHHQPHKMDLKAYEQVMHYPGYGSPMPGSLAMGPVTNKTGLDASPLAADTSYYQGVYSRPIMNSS
In short: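 HepG2 cells transiently transfected with multiple cis-regulated reporter transcription units, dosed for 24 h. Reporter mRNA measured by RT-PCR, 6-FAM labelling, HpaI digestion and capillary electrophoresis; bidirectional fitting against DMSO baseline.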

[14] = ATG_FoxO_CIS: Attagene CIS-FACTORIAL HepG2 Assay for human Forkhead box O (FoxO) (AID 2282943); settings: HepG2 Attagene cis-reporter, FoxO element, mRNA; actives raise or lower the signal
In short: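 24 h chemical exposure, HepG2 with transient cis-MRTU transfection. RNA extraction, oligo(dT) RT, reporter-specific PCR, primer-extension labelling, HpaI digestion, CE fragment analysis; bidirectional fit, DMSO baseline.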

[15] = ATG_GATA_CIS: Attagene CIS-FACTORIAL HepG2 Assay for human GATA Binding Protein (AID 2282944); settings: HepG2 GATA cis-element reporter, Attagene multiplex mRNA; actives raise or lower the signal
In short: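 HepG2 cells transiently transfected with multiplexed cis-element reporter units measure endogenous GATA activity; after 24 h compound exposure, reporter mRNA quantified by RT-PCR and capillary electrophoresis. Changes fitted in both directions vs DMSO.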

[16] = ATG_GLI_CIS: Attagene CIS-FACTORIAL HepG2 Assay for human Zinc Finger Protein GLI1 (AID 2282945); settings: HepG2, Attagene cis-factorial reporter mRNA, GLI element; actives raise or lower the signal
In short: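 HepG2 cells transiently transfected with cis-promoter multiplexed reporter units report endogenous transcription factor activity. After 24 h chemical exposure, reporter mRNA was quantified by RT-PCR, 6-FAM labelling, HpaI digestion and capillary electrophoresis, with bidirectional fitting against DMSO.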

[17] = molecular target: Transcription factor E2F1 (Homo sapiens) (UniProt Q01094); experiment: ATG_E2F_CIS: Attagene CIS-FACTORIAL HepG2 Assay for human E2F Transcription Factor 1 (AID 2282935); settings: HepG2 Attagene cis-reporter, E2F reporter RNA transcripts; actives raise or lower the signal
Chain of Transcription factor E2F1 (Homo sapiens) (Q01094 whole entry, looked up): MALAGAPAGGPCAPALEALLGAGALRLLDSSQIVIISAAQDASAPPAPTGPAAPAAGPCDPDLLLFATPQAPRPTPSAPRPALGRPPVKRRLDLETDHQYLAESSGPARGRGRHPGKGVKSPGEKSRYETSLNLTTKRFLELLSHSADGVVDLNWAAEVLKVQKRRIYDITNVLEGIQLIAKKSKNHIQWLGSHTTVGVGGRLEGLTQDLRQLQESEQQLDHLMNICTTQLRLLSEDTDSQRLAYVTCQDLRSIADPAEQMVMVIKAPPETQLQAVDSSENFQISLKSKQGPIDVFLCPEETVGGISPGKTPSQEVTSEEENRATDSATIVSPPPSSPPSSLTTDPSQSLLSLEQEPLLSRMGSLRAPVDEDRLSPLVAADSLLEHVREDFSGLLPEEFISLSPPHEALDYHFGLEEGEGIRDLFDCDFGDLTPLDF
In short: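 In this cis-factorial format, endogenous factor activity drives transfected reporters in HepG2; transcripts collected at 24 h are quantified by fluorescence after RT-PCR and capillary separation.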

[18] = ATG_M_61_CIS: Attagene CIS-FACTORIAL HepG2 Assay for M61 Transcription Factor (Internal Marker) (AID 2282937); settings: HepG2 Attagene CIS-FACTORIAL M61 internal marker reporter; actives raise or lower the signal
In short: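 HepG2 cells transiently transfected with cis-element-driven multiple reporter transcription units, dosed for 24 h. Reporter mRNA measured by RT-PCR, 6-FAM primer-extension labelling, HpaI digestion and capillary electrophoresis; bidirectional fit versus DMSO baseline.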

Measured: AC50

CC(=O)C1(C)CC2=C(CCCC2(C)C)CC1C (configuration not stated)
inactive: [1] | [2] | [7] | [10] | [12] | [15]
active: [3] 179 µM | [4] 126 µM | [5] 93.3 µM | [6] 76.1 µM | [8] 100 µM | [9] 83.2 µM | [11] 157 µM | [13] 181 µM | [14] 100 µM | [16] 53.8 µM

CCCCCCC(=O)c1ccccc1
active: [5] 154 µM | [8] 101 µM
inactive: all other assays above

CCCCCCCCCCCCS(=O)(=O)Cl
not listed: [7] | [13] | [18]
inactive: all other assays above

CCC1CCCCC1
not listed: [7] | [13] | [17]
inactive: all other assays above

CCCCCCCC(=O)OCCCCCC
not listed: [5]
inactive: all other assays above

O=C(O)CCCCCCCCCCCC(=O)O
not listed: [11]
inactive: all other assays above

CCc1cc(C(C)(C)C)c(O)c(C(C)(C)C)c1
active: [3] 23.2 µM | [5] 63.7 µM | [8] 5.23 µM | [9] 24.4 µM
not listed: [14]
inactive: all other assays above

CN(C)CCOC(C)(c1ccccc1)c1ccccn1 (configuration not stated)
not listed: [10]
inactive: all other assays above
